This is an account of results in PubChem BioAssay AID434927 (Sanford-Burnham Center for Chemical Genomics, 2010).

In general, inhibition refers to the change of the read-out against control, counted positive when it falls.

The structures appear in SMILES notation. Unmarked numbers belong to inactive results. The source made the active and inactive calls.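 Rule for the calls: active = inhibition above about 23% in any of six single-dose repeats (limit read from the data); inactive = the rest.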

The target in the assay is Intestinal-type alkaline phosphatase (Homo sapiens) (UniProt P09923). The assay can be described thus: human IAP inhibitors, confirmation, biochemical, luminescence, single concentration, uHTS hits (AID 434927).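 Note: plate controls were DMSO wells with enzyme for no effect and wells lacking enzyme for full effect.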 As to conditions: purified human IAP, CDP-Star luminescence, 30 min; at 8.3 µM; hits give high values.
Intestinal-type alkaline phosphatase (Homo sapiens), sequence (P09923 whole entry, looked up): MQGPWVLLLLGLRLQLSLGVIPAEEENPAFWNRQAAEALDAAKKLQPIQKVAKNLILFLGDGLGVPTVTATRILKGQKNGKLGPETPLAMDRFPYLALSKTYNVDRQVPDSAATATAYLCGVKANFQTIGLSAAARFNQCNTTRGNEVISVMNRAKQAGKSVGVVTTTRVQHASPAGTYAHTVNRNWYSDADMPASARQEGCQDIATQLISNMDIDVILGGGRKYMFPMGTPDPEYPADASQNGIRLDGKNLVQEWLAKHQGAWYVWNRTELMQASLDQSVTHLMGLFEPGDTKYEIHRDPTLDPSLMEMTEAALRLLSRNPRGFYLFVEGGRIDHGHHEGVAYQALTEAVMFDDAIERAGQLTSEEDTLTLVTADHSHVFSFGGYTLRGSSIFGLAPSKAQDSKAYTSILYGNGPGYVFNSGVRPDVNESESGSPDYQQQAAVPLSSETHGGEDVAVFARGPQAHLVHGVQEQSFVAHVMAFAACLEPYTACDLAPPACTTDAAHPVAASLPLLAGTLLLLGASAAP
As for `COc1cccc(/C=N/Nc2nn3cnnc3c3ccccc23)c1O`, the inhibition is 40.4% (active).
Take `CSCCC(NS(=O)(=O)c1ccccc1F)C(=O)NNC(=O)c1csc(N2CCOCC2)n1` (centres undefined): the inhibition is 72.3% (active).
Turning to `CCOC(=O)c1c(NC(=O)Cn2cc([N+](=O)[O-])cn2)sc2c1CCC2`, the inhibition was -90.5%.
On to `CC(=O)CCc1ccc(Oc2nc(-c3cccnc3)nc3ccccc23)cc1`, for which the inhibition is 42% (active).
`Cc1ccccc1CNC(=O)c1ccccc1N`: the inhibition was 37.2% (active).
For `COc1ccc(C2=NN(C3=NN=C(N)Cc4ncnn43)C(O)(C(F)(F)F)C2)cc1` (centres undefined) the value was 42% (active); for `CCC(C)(C)C1CCc2[nH]nc(C(=O)N/N=C(\C)c3ccco3)c2C1` (centres undefined), 62.7% (active).
Regarding `COc1ccccc1CCNC(=O)C1CCN(c2nnc(C)c3c(C)n(-c4ccc(C)cc4)nc23)CC1`, the inhibition is 30.8% (active).
Take `O=C(N/N=C/c1c(F)cccc1Cl)c1cc(C2CC2)[nH]n1`: the inhibition is 37.7% (active).
With `COc1ccc(CCN2C(=O)c3ccncc3C2=O)cc1OC`, the inhibition was 67.1% (active).
To `CCOc1ccc(NC(=O)CSc2nncn2C)cc1` belongs -83.5%; to `O=C(COc1ccc2ccccc2c1Br)N1CCCCC1`, -50.2%.
Consider `COC(=O)CN1C(=O)C(O)(CC(=O)c2ccc(C)cc2)c2ccccc21` (centres undefined), for which the inhibition is 45.9% (active).
For the compound `CC(=O)Nc1cccc(-c2csc(Nc3ccccn3)n2)c1`, the inhibition was -94.1%.
On to `Cc1cccn2c(=O)c3cc(C(=O)NC4CCCC4)c(=N)n(C4CCCCC4)c3nc12`, for which the inhibition was -122%.
As to `O=C(CCN1C(=O)/C(=C/c2ccccc2Cl)SC1=S)NNC(=O)c1ccccc1O`, the inhibition was 62.3% (active).
For `COc1ccc(CN2CCC(n3nccc3NC(=O)CCCc3ccccc3)CC2)cc1C` the value was -127%; for `O=C(CSc1nc(-c2cccs2)cc(C(F)(F)F)n1)NCc1ccccc1`, 36.7% (active); for `Cc1cc2nc(C3CCN(Cc4nnnn4Cc4cccs4)CC3)[nH]c2cc1C`, 79.3% (active).
For `CC(C)(C)OC(=O)N1CCC(NC(=O)c2[nH]cnc2C(=O)Nc2ccon2)CC1`, the inhibition is 37% (active).
As for `Cc1c(C(=O)N/N=C/c2c(O)ccc3ccccc23)nnn1-c1nonc1N`, the inhibition is -86.1%.
With `O=c1c(O[C@@H]2O[C@H](CO)[C@@H](O)[C@H](O)[C@H]2O)c(-c2ccc(O)c(O)c2)oc2cc(O)cc(O)c12`, the inhibition is 48% (active).
For `O=C(NNC(=S)NC1CCCCC1)c1ccccc1Br` the value was -42.5%; for `CCOC(=O)c1cnc(SCC(=O)c2ccccc2)nc1N`, -436%; for `CC1Cn2c(nnc2C23CC4CC(CC(C4)C2)C3)S1` (centres undefined), 95.1% (active).
In the case of `CCn1c(C)nc2cc(C(=O)N/N=C/c3cccc(O)c3O)ccc21`, the inhibition is -42.9%.
Take `CN1CCN(CCNC(=O)Cn2c(=O)c3cccn3c3ccc(F)cc32)CC1`: the inhibition is 35.4% (active).
For `COc1ccc(OC)c(NC(=O)c2cc(-c3cc(C)ccc3O)n[nH]2)c1` the value was -41.7%; for `Cc1nc2c3ccccc3nc(NNC(=O)CCC(=O)NCCN3CCN(c4ccccc4)CC3)n2n1`, -97.4%; for `C[C@@H](NC(=O)c1[nH]cnc1C(=O)Nc1ccon1)c1ccccc1`, -80%.
To `NC(=O)c1ccc(NC(=O)C2CCCC2)cc1` belongs -40.2%; to `COc1ccccc1CN1CCC(n2nccc2NC(=O)CCCc2ccccc2)CC1`, -112%.
Consider `CCn1nc(C)c(CN2CCC(C(=O)Nc3cccc(-c4cccc(F)c4)c3)CC2)c1C`, for which the inhibition is 50.7% (active).
For `CN(Cc1ccccc1)C(=O)c1[nH]cnc1C(=O)Nc1nccs1`, the inhibition was -141%.
